In the library only some 3.6% were active in any assay of this set; here they are far more common.
PTEN del growth = growth suppression of PTEN-null HCT116, primary screen, cell-based, CellTiter-Glo | 140,000 tested, 1.2% active | HCT116 PTEN-null viability, 60 h; hits give low values | viability, % at 10 µM | AID 827, 2007;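 active = viability at or below a set limit, 4 SD under the median of all tested compounds, cut at about 3.7% in these data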;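 note: PTEN knockout HCT116 line with beta catenin targeted HCT116 as companion control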
HCT116 bCat-KO = primary screen for growth suppressors in beta-catenin knockout HCT116 cells (colon tumor, human); viability, % at 10 µM; 140,000 tested, 1.5% active; HCT116 beta-catenin knockout viability, CellTiter-Glo, 60 h; hits give low values;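 active = viability at or under a set limit, the compound median less 4 SD, cut at about 6% in these data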;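 note: 0% = Hyamine 1622 control at 20 µM and 100% = untreated cell control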
WT yeast gro inh = growth inhibition of WT strain, primary screen, mitochondrial fusion inhibitor project, WT and mutant strains, chemical genetic | 190,000 tested, 2.1% active | inhibition, % at 10 µM | mitochondrial fusion phenotypic screen; in the data active = inhibition above about 58%; tested in S. cerevisiae
hDAT+cocaine = changed hDAT dopamine uptake under cocaine IC80, either direction, primary screen, cocaine antagonist project, cell-based, LLC-PK1 hDAT, [14C]-dopamine uptake, MLSMR | LLC-PK1 hDAT cells, [14C]-dopamine uptake with cocaine IC80; actives deviate in either direction | B-score at 10 µM | 110,000 tested, 1.3% active;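 active = Z score or B-score, a plate-position-corrected score, falls beyond the plate's 99.7% confidence bounds, in either direction; inactive = both scores lie inside the 99.7% bounds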;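 note: scored against the spread of the other compound wells on the same plate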
Target sequence (Q01959 whole entry, looked up): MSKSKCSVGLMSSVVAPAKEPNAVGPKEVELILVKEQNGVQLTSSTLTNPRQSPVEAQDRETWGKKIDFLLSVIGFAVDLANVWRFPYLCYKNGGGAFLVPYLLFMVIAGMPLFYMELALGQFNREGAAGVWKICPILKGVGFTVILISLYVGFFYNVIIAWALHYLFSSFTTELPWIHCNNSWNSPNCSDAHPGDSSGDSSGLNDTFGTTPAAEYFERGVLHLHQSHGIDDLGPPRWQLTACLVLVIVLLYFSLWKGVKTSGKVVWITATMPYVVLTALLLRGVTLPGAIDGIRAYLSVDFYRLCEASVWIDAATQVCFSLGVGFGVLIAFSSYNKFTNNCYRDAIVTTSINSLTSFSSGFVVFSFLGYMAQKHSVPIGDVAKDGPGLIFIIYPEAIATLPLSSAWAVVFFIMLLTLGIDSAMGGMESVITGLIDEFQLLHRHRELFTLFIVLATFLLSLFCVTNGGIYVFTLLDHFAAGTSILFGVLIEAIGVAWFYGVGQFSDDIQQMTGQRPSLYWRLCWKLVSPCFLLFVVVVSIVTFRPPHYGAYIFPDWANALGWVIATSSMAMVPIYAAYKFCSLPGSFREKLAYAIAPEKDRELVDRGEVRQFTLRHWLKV
The depositor's hits bear a star; nt = no result given.

SMILES	PTEN del growth	HCT116 bCat-KO	WT yeast gro inh	hDAT+cocaine
COc1ccc(CNCC(=O)Nc2sccc2C#N)cc1	nt	nt	1	nt
Cc1ccc(NCc2nc3ccccc3n2C)cc1	98	94	11	-1.3
O=C1C=C(c2ccccc2)C(=O)N1Nc1ccccc1	102	100	87*	-1.3
Cc1ccccc1-c1nsc(SCC(=O)c2ccc(Cl)cc2)n1	99	97	7	nt
CCCCCOc1ccc(Br)cc1CSC(=N)N	0.8*	1.3*	65*	nt
CCOC(=O)C1=C(O)/C(=C/c2cn(CC(=O)N3CCCC3)c3ccccc23)SC1=Nc1ccccc1	54	65	-3	-8.3*
CCOC(=O)c1c(N)sc(C(O)(C(F)(F)F)C(F)(F)F)c1-c1ccc(Cl)cc1	95	100	96*	-0.071
O=C(CNc1cccc2ccccc12)N/N=C/c1ccc([N+](=O)[O-])o1	5	4.7*	44	nt
CCC1=NN2C(=N)/C(=C\c3cccn3-c3ccc(Br)cc3)C(=O)N=C2S1	nt	nt	23	nt
CCN1C(=O)N[C@@H](CCc2ccccc2)[C@@H](C(=O)OC)[C@H]1C	nt	nt	nt	-0.03
COCCN(C(=S)Nc1ccc(C)cc1C)C(C)c1cccs1 (centres undefined)	nt	nt	44	nt
CCC(=O)c1c[nH]c(C(=O)NCc2ccco2)c1	81	104	0	0.3
Cc1ccc(-c2cc(N)n(-c3ccc(F)cc3)n2)cc1	nt	nt	20	nt
Cc1cccc(Cn2cc(/C=C/[N+](=O)[O-])c3ccccc32)c1	3.0*	3.2*	-20	0.4
CN(c1cccc(NC(=O)CN(c2ccc(F)cc2)S(C)(=O)=O)c1)S(C)(=O)=O	nt	nt	7	nt
CC(C)C(=O)NC(=S)/C=C1/N(C)c2ccccc2C1(C)C	nt	nt	0	nt
Cc1nc2cc(C(=O)OCC(=O)NC34CC5CC(CC(C5)C3)C4)ccc2n1-c1ccccc1	81	80	59*	nt
CCNC(=S)N/N=C(\C)c1cccc([N+](=O)[O-])c1	103	107	3	nt
Clc1ccc(Oc2cccc(/C=N/n3cnnc3)c2)cc1	79	80	68*	1.7
O=C1C(Nc2cccc(O)c2)=C(N2CCCCC2)C(=O)c2ccccc21	42	35	1	-2.7*
O=C(O)c1cccc(N/N=C/C2=C(Cl)c3cc(Cl)ccc3SC2)c1	nt	nt	94*	nt
CCC(C)(C)NC(=O)C(c1ccc(C)cc1)N(Cc1cccs1)C(=O)c1ccc2c(c1)OCCO2 (centres undefined)	5	8	74*	nt
O=C(NC(=S)Nc1ccc2c(c1)C(=O)c1ccccc1C2=O)c1ccc(F)cc1	107	96	14	nt
Cn1c(=S)ccc2ccccc21	nt	nt	-10	nt
O=C(COc1ccc(S(=O)(=O)N2CCc3ccccc32)cc1Cl)NCc1ccccn1	84	91	11	2.2*
SMILES	PTEN del growth	HCT116 bCat-KO	WT yeast gro inh	hDAT+cocaine
COc1cc2c(cc1NC(=O)CSc1nc3ccccc3[nH]1)oc1ccccc12	87	96	64*	nt
CC(O)CNc1nc2c(c(=O)n(C)c(=O)n2C)n1Cc1cccc(C(F)(F)F)c1 (centres undefined)	83	83	8	1.8*
CCOC(=O)C(=NC(C)CC)NNc1ccc(Br)cc1 (centres undefined)	88	94	70*	nt
Cc1cc(-c2ccccc2)nc2cc(C(=O)N(Cc3ccccc3)Cc3ccccc3)nn12	61	62	75*	2.1
CCN(CC)CCCN(C(=O)Cn1nnc(-c2ccc(OC)c(OC)c2)n1)C(C(=O)NC(C)(C)C)c1ccc(F)cc1 (centres undefined)	nt	nt	5	nt
Oc1ccccc1Cn1c(-c2ccccc2O)nc2ccccc21	66	74	10	-0.44
Cc1ccc(NC(=O)c2nc[nH]c2C(=O)N2CCN(c3ccccc3)CC2)cc1	nt	nt	nt	0.018
CN1C=CC=C/C1=C1\SC(=S)N(c2ccccc2)C1=O	109	91	66*	nt
Cc1ccnc(N2CCC(C(=O)Nc3ccc4c(c3)OCCO4)CC2)n1	nt	nt	-23	nt
Cc1cc(C)nc(Nc2n[nH]c(-c3ccc(N)cc3)n2)n1	94	100	60*	0.84
O=S(=O)(c1ccccc1)c1cnc(-c2cccnc2)nc1-c1ccc(Cl)cc1Cl	48	43	67*	2.4
COc1ccccc1/C=C\C=N\n1c(-c2ccc(Cl)cc2)n[nH]c1=S	92	90	26	nt
Cc1nn(C)c(C(=O)NCc2ccc(Cl)cc2)c1Cl	50	45	-10	nt
CCOc1cc(CNC2CCCC2)cc(Cl)c1OCc1ccccc1	1.8*	1.6*	-3	-0.039
Cc1ccsc1C1CC(=O)OC2=C1C(=O)CC(C)(C)C2 (centres undefined)	nt	nt	-1	nt
COc1ccc(CNC(=O)CCSCc2cccc(Cl)c2)c(OC)c1	93	95	9	nt
COc1cc([N+](=O)[O-])c(C(=O)N2CCOCC2)c([N+](=O)[O-])c1	89	86	4	nt
COc1ccc(CNC(=O)C(C)NC(=O)c2cc3ccccc3o2)cc1 (centres undefined)	100	91	9	-1.7*
Cc1ccc(-c2nnc3sc(C4COc5ccccc5O4)nn23)cc1 (centres undefined)	110	109	75*	0.61
CSc1nc(N2CCOCC2)c2ccccc2n1	92	86	13	-0.89
CCC(CC)C(=O)c1c[nH]c(C(=O)NCc2ccco2)c1	100	103	61*	-0.63
CCN(C(=O)COC(=O)c1cncc(Br)c1)C1CCS(=O)(=O)C1 (centres undefined)	nt	nt	-4	nt
O=[N+]([O-])c1c(NCCCO)cc(Sc2nc3ccccc3s2)c2nonc12	3.6*	2.3*	53	nt
O=C(Oc1ccc2ccccc2c1)c1ccco1	97	96	5	-0.38
O=C1SCCC1NS(=O)(=O)c1ccccc1[N+](=O)[O-] (centres undefined)	nt	nt	-17	nt
SMILES	PTEN del growth	HCT116 bCat-KO	WT yeast gro inh	hDAT+cocaine
Cc1ccc(C(=O)N/C(=C/c2ccc(F)cc2)C(=O)NCc2ccncc2)cc1	94	92	0	nt
O=c1[nH]n(-c2cccc3cccnc23)c(=O)c2ccccc12	95	106	4	-0.51
O=C(Nc1ccccc1C(F)(F)F)c1c(F)cccc1Cl	nt	nt	-4	nt
CCOC(=O)C1CCCN(C(=O)CN2C(=O)/C(=C/c3ccc(OC)cc3)Oc3ccccc32)C1 (centres undefined)	49	54	59*	nt
COc1ccc([N+](=O)[O-])cc1NC(=O)CCNC(=O)Cn1ccc2ccccc2c1=O	nt	nt	-6	nt
COc1ccccc1/C=C/C=N\N1CCN(Cc2ccccc2Cl)CC1	97	93	63*	nt
COCCN(C(=O)CSc1nc2nc(C)cc(C)n2n1)c1c(N)n(Cc2ccccc2)c(=O)[nH]c1=O	nt	nt	5	nt
Oc1c(CN2CCN(c3ccccn3)CC2)cc(Cl)c2cccnc12	2.6*	2.0*	11	-0.18

Source: PubChem BioAssay
